In the library only some 3.3% were active in any assay of this set; here they are far more common.
AmpC inh no detg: inhibitors of E. coli AmpC beta-lactamase without detergent. Potency, µM (doses to about 57.1 µM), inactives show top-dose activity change, negative = inhibition, hits mostly inhibitors. AmpC nitrocefin hydrolysis, absorbance 480 nm, 0.0001% Triton. 330,000 tested, 0.52% active;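 also: plate controls were no compound for no effect and no enzyme for full effect; nearly all actives have a fitted effect of over 20% in size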
Target sequence (P00811 whole entry, looked up): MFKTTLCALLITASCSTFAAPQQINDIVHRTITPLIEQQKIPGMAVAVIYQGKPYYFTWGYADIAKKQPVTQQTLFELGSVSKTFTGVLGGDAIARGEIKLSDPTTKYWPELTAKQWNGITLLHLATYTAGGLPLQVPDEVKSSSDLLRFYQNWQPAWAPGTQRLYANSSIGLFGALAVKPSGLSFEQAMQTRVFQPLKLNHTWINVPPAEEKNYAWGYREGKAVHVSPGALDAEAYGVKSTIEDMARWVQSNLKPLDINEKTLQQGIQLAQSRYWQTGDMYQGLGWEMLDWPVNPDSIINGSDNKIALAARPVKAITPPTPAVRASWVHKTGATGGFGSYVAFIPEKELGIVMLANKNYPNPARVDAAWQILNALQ
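20 mM phosphate pH 7.0 + 0.01% (detergent screen) or 0.0001% Triton X-100; 5.3 nM AmpC reagent; cpd preinc 15 min RT; nitrocefin (800 uM stock) to start; A480 q20 s × 4 min; Activity was normalised to no-enzyme and no-compound control wells.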
Sm TGR inh: S. mansoni TGR enzyme inhibition. purified TGR, DTNB reduction, TNB absorbance 405 nm. Potency, µM (highest dose often 114 µM), for the others: top-dose activity change, negative = inhibition, most hits filed as inhibitors. Q962Y6. 360,000 tested, 3% active; also: nearly all actives have a fitted effect of over 60% in size
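TGR 20 nM + NADPH 100 uM (dispensed conc.), cpd preinc 15 min RT; start with NADPH (500 uM addition) then DTNB (15 mM addition). Kinetic TNB absorbance, 405 nm filter. Four-parameter Hill fit across titration.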
AmpC detergent: blocks E. coli AmpC beta-lactamase in detergent assay. P00811. AmpC hydrolysis of nitrocefin, absorbance 480 nm, 0.01% Triton. Potency, µM (doses to about 114 µM), for the others: at the top dose activity change, negative = inhibition, most hits filed as inhibitors. 370,000 tested, 0.041% active. AID 485294;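 also: 0% = no-compound wells and -100% = no-enzyme wells; nearly all actives have a fitted effect of over 25% in size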
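20 mM phosphate pH 7.0 + 0.01% (detergent screen) or 0.0001% Triton X-100; 5.3 nM AmpC reagent; cpd preinc 15 min RT; nitrocefin (800 uM stock) to start; A480 q20 s × 4 min; Activity was normalised to no-enzyme and no-compound control wells.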
Numbers without * were called inactive; ? = inconclusive; / = no result given. Calls follow the shape of the dose curve; as a rule, active = well fitted curve in the direction sought with a large enough effect; inconclusive = small, poorly fitted or top-dose-only effect, or another doubt; inactive = no such curve, though single readings can be large; an effect the other way counts as inactive or inconclusive. Unless noted, % is scaled to controls: 0 for no effect and ±100 for the full control effect; potency is read from the fitted curve at half-maximal effect.

SMILES	AmpC inh no detg	Sm TGR inh	AmpC detergent
CCNC(=S)Nc1ccc(Cl)cc1Cl	-18%	45µM*	-18%
S=c1c2c(nc3nc[nH]n13)CCC2	-7%	18µM*	-8%
Cc1cccc(/C=C(\C(=O)O)c2ccc(S(=O)(=O)N3CCCC3)s2)c1	32µM*	/	/
CCC(CC)c1nn2c(=O)cc(COc3ccc(NC(=O)c4cccc(C)c4)cc3)nc2s1	/	-3%	9%
N#Cc1ccc(-c2ccco2)nc1SCc1ccccc1	-36%	?	-9%
COc1cccc(-n2c(-c3ccccc3F)nc3c(cnn3-c3ccc(C)cc3)c2=O)c1	/	-12%	-1%
COC(=O)c1ccc(NC(=O)CC2Nc3cc(C)c(C)cc3NC2=O)cc1 (configuration not stated)	/	1%	-7%
CC(C)(C)CN1CCNC[C@H]1Cc1ccc(O)cc1	-18%	-21%	-14%
O=C(CC(Nc1ccc(F)cc1)C(=O)OCC(=O)c1cccs1)c1ccccc1 (configuration not stated)	-30%	8.9µM*	?
Cc1cccc(-n2ncc3c(NCc4ccco4)ncnc32)c1	-45%	45µM*	?
COc1ccccc1NC(=O)Cn1cc(S(=O)(=O)Cc2ccccc2)c2ccccc21	/	9%	13%
CCc1ccc(NC(=O)c2ccc3c(=O)n4nc(Nc5ccccc5C)sc4nc3c2)cc1	/	-1%	-6%
O=C(O)C1=C[C@@H](c2ccc3c(c2)OCO3)C[C@@H](OCCCCO)O1	14%	45µM*	-6%
CCN(CC)C1CC(=O)N(c2cccc(C)c2)C1=O (configuration not stated)	-23%	3.5µM*	?
COc1ccccc1NC(=O)C1=C(C)Nc2nnnn2C1c1ccc(C(F)(F)F)cc1 (configuration not stated)	/	0%	0%
CCc1ccccc1N(C)C(=O)c1nn(C)c2c1CSc1ccccc1-2	/	-8%	8%
Cc1ccccc1-c1cc(C(=O)NCc2ccco2)n(CC2CC(c3cccnc3)=NO2)n1 (configuration not stated)	11%	18µM*	4%
COc1cc(C[C@@H](C)[C@@H](C)Cc2ccc(O)c(OC)c2)ccc1O	42%	/	/
Cc1cc(CNC(=O)CC2C(=O)NCCN2CC(c2ccccc2)c2ccccc2)on1 (configuration not stated)	38%	?	-6%
Cn1c(=O)c(C(=O)CN2CCCCCC2)c(N)n(Cc2ccccc2)c1=O	10%	35µM*	-8%
C/C=C/c1ccc(O)c(OC)c1	-26%	-3%	-4%
Cc1ccc(Cl)cc1NC(=O)CCCN1C(=O)CCn2nc(-c3cn(C)c4ccccc34)cc21	/	-5%	-1%
CCCC(=O)Nc1nc(-c2ccc3c(c2)OCCO3)cs1	11µM*	3%	?
Cc1cccc(-c2noc(CCCC(=O)NCc3ccco3)n2)c1	/	-2%	1%
Cc1cccc(OCc2ccc(-c3nc(C#N)c(N4CCC(C(N)=O)CC4)o3)o2)c1	/	-5%	-4%
SMILES	AmpC inh no detg	Sm TGR inh	AmpC detergent
Cc1ccc(C(=O)N2CCC(C(=O)c3ccc(Cl)cc3)CC2)cc1	47%	-2%	?
Cc1ccc(-c2csc3nc[nH]c(=S)c23)cc1	4%	14%	4%
O=C(OCN1C(=O)c2ccccc2C1=O)C1CCCCC1	-1%	-16%	1%
CC(=O)c1ccc2noc(-c3ccc(F)cc3)c2c1	-13%	?	7%
Cc1nc2ccc(S(=O)(=O)N(CC(=O)Nc3cccc(C)c3C)Cc3ccccc3)cc2s1	/	4%	18%
O=C1c2oc3ccccc3c(=O)c2C(c2cccnc2)N1CCCN1CCOCC1 (configuration not stated)	-23%	45µM*	-6%
COC(=O)/C=C/C(=O)Nc1ccc(O)c(Cl)c1	-32%	45µM*	1%
Cc1ccc(C(=O)NCc2ccccn2)o1	-1%	4%	-9%
CCOC(=O)c1c(NC(C)=O)c2c3c(sc2n1Cc1ccc(Cl)cc1)CCCC3	/	-4%	20%
CC(C)Cn1nc(NC(=O)c2ccco2)c2cc3ccccc3nc21	0%	50µM*	9%
O=C(CC(c1ccc(F)cc1)c1ccco1)Nc1nccs1 (configuration not stated)	-28%	40µM*	7%
O=C(CCCCn1c(=O)c2ccccc2n(CC(=O)Nc2ccccc2)c1=O)NCc1ccccc1Cl	/	5%	27%
CCOc1ccc(N(CC(=O)Nc2ccc3c(c2)OCO3)S(=O)(=O)c2ccccc2)cc1	/	-2%	-2%
CCn1cc(C(=O)NC(=S)Nc2ccccc2Br)cn1	-4%	79µM*	4%
COc1ccccc1N(O)C1CC(=O)N(c2ccc(F)cc2)C1=O (configuration not stated)	-15%	3.5µM*	2%
CCOC(=O)c1c(N)n(-c2ccccc2CC)c2nc3ccccc3nc12	/	4%	9%
Cc1ccc(NC(=O)Cn2c(=O)n(CCc3ccccc3)c(=O)c3c4c(sc32)CCCC4)cc1C	/	-6%	3%
COc1ccc2c(c1)CC/C(=C\C=C\c1ccccc1)C2=O	-58%	45µM*	-7%
CS(=O)(=O)N(CC(=O)NCCSCc1ccccc1)c1ccccc1F	18%	-25%	0%
Cc1c(Cl)cccc1NC(=S)NN1CCOCC1	-19%	32µM*	0%
COc1ccc(C2c3sc(=O)[nH]c3SC3C(=O)N(c4ccccc4)C(=O)C32)cc1 (configuration not stated)	?	1%	?
O=C(Nc1ccc2nc(SCC(=O)N3CCc4ccccc43)sc2c1)c1ccccc1	/	-4%	18%
O=C(NC(N1CCOCC1)C(Cl)(Cl)Cl)c1ccccc1Cl (configuration not stated)	-10%	20µM*	?
Cc1ccc(C)c(NS(=O)(=O)c2cc3c(cc2Cl)NC(=O)CO3)c1	/	0%	13%
COc1ccc(C)cc1S(=O)(=O)NCC(c1cccs1)S(=O)(=O)c1ccc(C)cc1 (configuration not stated)	/	?	4%
SMILES	AmpC inh no detg	Sm TGR inh	AmpC detergent
COc1cc(/C=N/Nc2nc3ccccc3[nH]2)cc(OC)c1O	-25%	-9%	-13%
CC1Cc2ccccc2N1C(=S)Nc1cccc(S(=O)(=O)N(C)C)c1 (configuration not stated)	-53%	50µM*	-12%
CCOC(=O)c1cccnc1SCC(=O)Nc1ccc(C)cc1C	/	9%	-2%
COc1ccc(N2C(=O)NC(=O)/C(=C/c3cccc(OC(=O)c4cccs4)c3)C2=O)cc1Cl	-42%	14µM*	-4%
Cc1cccc(N2CCN(C(=O)c3c(C)oc4ncnc(N5CCOCC5)c34)CC2)c1C	/	0%	12%
O=C(Nc1cc(Cl)cc(Cl)c1)c1ccc(F)c(S(=O)(=O)N2CCN(c3ccccc3F)CC2)c1	/	7%	8%

Screening data from PubChem BioAssay.
